The source of these data is PubChem BioAssay AID602289 (National Center for Advancing Translational Sciences (NCATS), 2012).

Molecules are shown by their SMILES. The whole screen tested about 2,400 compounds, of which about 40 (2%) were called active. Inconclusive results (about 1%) are left out.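 How the source made its calls: active means inhibition at or above 60%; inconclusive means inhibition from 0% up to below 60%; inactive means no inhibition observed.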 Many of the other results were omitted from the sample, so actives are more common in it than they were.

This test in a line: qHTS Assay for Small Molecule Inhibitors of Mitochondrial Division or Activators of Mitochondrial Fusion: Hit Validation in Malachite Green Assay.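 On inhibition: plate controls were DMSO wells with GTPase for no effect and protein-free buffer wells for full effect.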 The following applies: purified GTPase, malachite green phosphate release, A650; stronger effect = higher value. An excerpt:
The budding yeast S. cerevisiae is a powerful system to study mitochondrial fusion. Unlike other organisms, yeast cells without functional mitochondrial DNA (mtDNA) can be propagated and studied as long as they maintain a mitochondrial compartment and are provided with a fermentable carbon source. When mitochondrial fusion is blocked in yeast, mitochondrial tubules rapidly fragment and division continues unopposed. Under conditions where fusion is compromised in mammalian cells, nearly identical changes in mitochondrial structure have been observed. Thus, these findings indicate that steady state mitochondrial structure in cells is a characteristic and specific indicator of fusion activity. Mounting evidence has pointed to a connection between mitochondrial dynamics and apoptosis in mammalian cells. These studies indicate that in mammalian cells mitochondrial dynamics are more integrated into cellular processes than in yeast cells and have evolved not only to distribute the organelle but also to aid in the regulation of cellular homeostasis. Mitochondrial fusion proteins attenuate apoptosis by inhibiting the release of cytochrome c from mitochondria, in part by controlling cristae structures. Thus, small molecules that inhibit mitochondrial fusion may promote apoptosis and potentially act as novel chemotherapeutics and stimulation of apoptosis has become an attractive target of anti-cancer therapies. To identify inhibitors of mitochondrial division, we exploit the growth phenotypes of mitochondrial fusion-defective mutants. The temperature sensitive fusion alleles, such as fzo1-1 and mgm1-5, cause mitochondrial membranes to fragment in cells under non-permissive conditions and cells lose mtDNA, and are unable to grow in the presence of non-fermentable carbon source glycerol. Inhibiting mitochondrial division rescues growth. The hits were tested by the assay provider in a malachite green assay. NIH Chemical Genomics Center [NCGC] NIH Molecular Libraries Probe Production Centers Network [MLPCN] MLPCN Grant: MH081279 Assay Submitter (PI): Jodi M. Nunnari
Malachite Green Reagent Malachite Green carbinol base- Aldrich 229105 Ammonium molybdate - Sigma A7302 For 100 mL Malachite Green reagent in 1N HCl 16 mL conc. HCL + 32 mL H20 = 48 mL 4N HCl 34 mg malachite green base into 40 mL 1N HCl (10 mL 4N HCl + 30 mL H20) 1 g ammonium molybdate in 15 mL 4N HCl Mix Solutions together. Bring up to […] with H2O. Filter using a 0.2 um tissue culture filter unit (has plastic bottle attached) store at 4 masculine C. (Avoid Glassware/Plastics washed in detergent. Mix solutions in 50 mL conical vials.) For 20 uL reaction volume 1.0 uL Test Drug or DMSO: Added first to each well […]: 25 mM Hepes/Pipes pH 7.0 (H/P) 2.0 uL: 50 mM MgCl2 (final 5mM) 2.32 uL: 1 M NaCl (with contributing protein salt, Final = 150mM) 13.4 uL per reaction. Can be mixed in larger volume (Mini Master Mix) 1.6 uL: Protein 7.5 uM or Protein Freezing Buffer. (Final = 0.6uM) After Protein Added to mini Master Mix, 15ul Total Master Mix added to each well with drug. 4 uL: 500 uM GTP (Final = 100uM), Dilute with 25 mM H/P, store on ice. 20 uL Total Volume Make Master Mix: (Calculate desired reactions and add a few for multi-channel pipetting volume). Multiply the number of desired reactions by 13.4 uL for total Mini Master volume. Multiply the number of desired reactions by 1.6 uL for total Protein volume. Mix, and keep on ice until added to wells. Add 15 uL of Master Mix to each reaction well, incubate with drug for 10 min. For Positive (No Drug) controls add 15 uL Master Mix to wells with only 1 uL DMSO. Make PFB (Protein Freezing Buffer) (no Protein) Master Mix. Multiply the number of desired reactions by 13.4 uL for total Mini Master volume. Multiply the number of desired reactions by 1.6 uL for total PFB volume. Mix, and keep on ice until added to wells Add 10 uL of PFBMaster Mix to each Phosphate Standards well, and 15 uL to each negative control well with DMSO. […]
The term inhibition denotes the drop in the measured response relative to a control, in per cent. With `CCCCc1cc(=O)oc2cc(OS(C)(=O)=O)ccc12`, the inhibition entry was “inactive”.
To `Oc1c(Cl)cc(Cl)c2cccnc12` belongs 86% (active); to `COc1ccc(-c2ccc(-c3nc4ccc(C)cn4c3NC3CCCCC3)cc2OC)cc1`, “inactive”.
The same measure for `Cc1c(/C=N\NC(=O)C2COc3ccc(C(C)(C)C)cc3O2)c2ccccc2n1C` (stereo not drawn): “inactive”; for `COc1ccc(Nc2ncc(C(=O)N3CCN(Cc4ccccc4)CC3)c3ccccc23)cc1`: “inactive”.
For the molecule `CC(C)COc1ccc(S(=O)(=O)NNC(=O)c2cc3ccccc3o2)cc1`, the inhibition entry was “inactive”.
Consider `Cc1cccn2c(=O)c(/C=C(\C#N)C(=O)NCc3ccco3)c(N3CCCCC3)nc12`, for which the inhibition entry is “inactive”.
The same measure for `C#CCOc1ccc(/C=C2\SC(=S)N(Cc3cccnc3)C2=O)cc1`: “inactive”; for `COc1ccc(-c2cc(C(=O)OC(C)C(=O)Nc3c(C)n(C)n(-c4ccccc4)c3=O)c3ccccc3n2)cc1` (stereo not drawn): “inactive”; for `O=C(N/N=C/c1cn(-c2cccs2)nc1-c1ccccc1)c1ccccc1Cl`: “inactive”.
To `O=C(/C=C/c1ccccc1Cl)c1ccc[nH]1` belongs “inactive”; to `CCOC(=O)c1c(NC(=O)C(C)OC(=O)C2=COCCO2)sc2c1CCCC2` (stereo not drawn), “inactive”.
To `Cc1c(Cl)c([N+](=O)[O-])nn1Cc1ccc(C(=O)Nc2ccc(Cl)cn2)o1` belongs “inactive”; to `COC(=O)c1c(NC(=O)c2ccc(C)o2)sc2c1CCCCC2`, “inactive”.
In the case of `CC(=O)Nc1ccc(O)c(-c2nc3ccccc3s2)c1`, the inhibition result was “inactive”.
To `CCCNC(=S)N1CCN(c2nc(C)nc3sc4c(c23)CCCC4)CC1` belongs “inactive”.
The same measure for `COc1ccc(NC(=O)CN(C)C(=O)c2ccccc2CCc2ccccc2)cc1`: “inactive”; for `COc1ccc(-c2cc(=O)oc3c(C)c(OC(C)C(C)=O)ccc23)cc1` (stereo not drawn): “inactive”.
As to `Cc1ccc(N=C2NC(=O)/C(=C\c3ccsc3)S2)c(C)c1`, the inhibition result is “inactive”.
To `O=C(CCc1ccc(Oc2cc([N+](=O)[O-])cc([N+](=O)[O-])c2)cc1)Nc1cccc(Cl)c1` belongs “inactive”; to `Cc1cc(SCC(=O)c2ccc(Cl)cc2)nc(=O)[nH]1`, 96.8% (active).
The same measure for `O=C(O)c1ccccc1CSc1nc2ccccc2n1Cc1ccccc1C(=O)O`: “inactive”; for `Cc1cccc(-c2nc(CS(=O)CC(=O)NC(C)CCc3ccccc3)c(C)o2)c1` (stereo not drawn): “inactive”.
For `Cc1nc(NCc2ccccn2)c2c3c(sc2n1)CCCC3`, the inhibition result was “inactive”.
The same measure for `COc1c(C)cc(Br)cc1C(=O)Nc1cccc(NC(=O)c2ccco2)c1`: “inactive”; for `c1ccc(-c2nnc3sc(-c4csc5c4CCCC5)nn23)cc1`: 99.9% (active).
The same measure for `COc1ccccc1N1CCN(C(=O)c2cc(=O)c3c(C)cc(C)cc3o2)CC1`: “inactive”.
To `CCSc1nnc(NC(=O)c2ccccc2C)s1` belongs “inactive”.
For the molecule `Cn1c(=O)c2c(nc(Oc3ccccc3Cl)n2C)n(C)c1=O`, the inhibition entry was “inactive”.
The same measure for `COc1ccc(C(=O)NC2(C(F)(F)F)NC(=O)N(CCCc3ccccc3)C2=O)c(OC)c1OC` (stereo not drawn): “inactive”.
The same measure for `O=C(NCC1(c2ccccc2)CCCC1)c1ccccc1Br`: “inactive”.
In the case of `Cc1ccccc1Nc1nc(N)nc(CSc2nc3ccccc3s2)n1`, the inhibition result is “inactive”.
To `CCOC(=O)c1c(NC(=O)c2ccccc2Cl)sc2c1CCc1ccccc1-2` belongs 102% (active); to `CC(C)(C)c1ccc(/C=C/C(=O)Nc2ncccn2)cc1`, “inactive”; to `CCc1ccccc1N(CC(=O)NCCc1ccccc1)C(=O)CCC(=O)Nc1ccccn1`, “inactive”.
The same measure for `O=C(c1cc(S(=O)(=O)N2CCN(c3ccccc3)CC2)ccc1Cl)N1CCCCCCC1`: “inactive”; for `CCCc1cc(C(N)=O)c(NC(=O)c2ccoc2C)s1`: 101% (active); for `COc1ccccc1NC(=O)N(Cc1ccccc1)c1ccccn1`: “inactive”.
The same measure for `Cc1c(NC(=O)c2cccs2)cccc1-c1nc2ccccc2s1`: 85.9% (active); for `COc1ccc(N=Nc2nc(-c3ccccc3)c(-c3ccccc3)[nH]2)cc1`: “inactive”; for `CCC1CCc2c(sc(NC(=O)c3ccoc3C)c2C(N)=O)C1` (stereo not drawn): “inactive”.
On to `CC(C)c1nc2sc3c(=O)[nH]c(=S)[nH]c3c2c2c1CCC2`, for which the inhibition is 104% (active).
The same measure for `COc1ccc(-c2nnc(NC(=O)c3ccc(F)cc3)o2)cc1`: 63.4% (active).
To `Cc1ccc(C)c(NC(=O)c2ccccc2Sc2ccc([N+](=O)[O-])cc2Cl)c1` belongs “inactive”; to `O=C1C=C(c2cccc(Cl)c2)C[C@@H](c2ccc3c(c2)OCO3)C1`, “inactive”.
The same measure for `Clc1ccc(-c2nnc3sc(Cc4cccs4)nn23)cc1`: “inactive”; for `O=C(/C=C/c1ccco1)c1ccc(NC(=O)C23CC4CC(CC(C4)C2)C3)cc1`: 80.4% (active).
With `CCOC(=O)N=Nc1c(O)n(Cc2ccccc2)c2ccccc12`, the inhibition entry is “inactive”.
As for `Cc1ccc(C(=O)CSc2nc(C(C)C)nc3ccccc23)cc1`, the inhibition entry was “inactive”.
To `COc1ccccc1/C=C/C(=O)c1ccc(NC(C)=O)cc1` belongs “inactive”; to `Cc1ccc(C)c(/C=C/C(=O)c2ccccc(=O)c2O)c1`, 73.2% (active).
The same measure for `Cc1ccc2nnn(Cc3cccc(C(C)(C)C)c3O)c2c1`: “inactive”.
The same measure for `Cc1csc(NC(=O)C(C)Oc2ccc(Br)cc2)n1` (stereo not drawn): “inactive”.
